# Only some compounds are listed: those with a hit (about 2.4% of all), similar ones and a draw of the others.
# D2 ag-1: D2 dopamine receptor (human) agonism. HEK293 T-REx D2 cells, calcium flux agonist mode. AID 485358. P14416. activation, % at 2 µM. 0.53% of 340,000 active;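 active = activation over 3 SD above normal in the single-dose calcium agonist read, cut at about 30% in these data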; also: 0% is about no effect
#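 Calcium-flux readout, 1 cycle/sec over 180 s following compound pin transfer, in inducible HEK293 Trex D2 cells (force-coupled); dopamine controls included. Positive calcium responses during this window marked compounds as potential agonists.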
# D2 antag: antagonizes the human D2 dopamine receptor. P14416. HEK293 TREx D2 cells, calcium flux, dopamine EC80. inhibition, % at 10 µM. 2% of 340,000 active; in the data active = inhibition above about 30%; inactive = below that, where a call was filed; also: 0% is about no effect
#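 Tetracycline-induced HEK293 TREx cells expressing D2 receptor forced-coupled to calcium signalling, loaded with no-wash calcium dye. Compounds added and calcium flux read 180 s, then dopamine added at EC80 and read a further 180 s.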
# D2 PAM-1: positive allosteric modulators of human D2 dopamine receptor. 0.34% of 340,000 active. AID 485347. HEK293 T-REx D2, calcium flux, EC20 dopamine potentiation. P14416. potentiation, % at 10 µM;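 active = potentiation over 3 SD above the plate norm, cut at about 30% in these data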; also: 0% is about no effect
#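 Tetracycline-induced HEK293 T-REx cells force-coupled to calcium signalling expressed D2; compounds were pin-added after a 10 s baseline, read kinetically 180 s, then an EC20 dopamine challenge followed with a further 180 s calcium read.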
# D2 PAM-2: potentiates the human D2 dopamine receptor allosterically; P14416; DiscoveRx D2 beta-arrestin cells, luminescence, 90 min; 100% = 57 uM dopamine signal; potentiation, % (test concentration not listed); 0.23% of 360,000 active; AID 624464; in the data active = potentiation above about 50%; inconclusive = mostly about 30% to 49%
#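 D2 cells co-treated with compound plus 50 nM dopamine (EC20) for 90 min at 37 deg C to detect potentiation. Beta-arrestin recruitment was read as enzyme-fragment luminescence after 1 h at ambient temperature. Full response was set by 57 uM dopamine.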
# D2 ag-2: agonists of human D2 dopamine receptor (beta-arrestin) | P14416 | DiscoveRx PathHunter D2 beta-arrestin, luminescence, 90 min; 100% = 57 uM dopamine signal | activation, % (test concentration not listed) | 0.084% of 360,000 active | AID 624465; in the data active = activation above about 40%; inconclusive = between about 15% and that limit
#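 Agonist mode: compounds alone added to overnight-plated D2 PathHunter cells for 90 min at 37 C, with 57 uM final dopamine (EC100) defining full response. Beta-arrestin recruitment detected by chemiluminescent reagent, read after 1 h at ambient temperature.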
# D3 ag: activates human D3 dopamine receptor beta-arrestin recruitment. DiscoveRx D3 beta-arrestin cells, luminescence, 90 min. Potency, µM (series often up to 76.9 µM), without a hit: at the top dose activation, usual class: activators. 4% of 2,300 active. shares compounds with D2 ag-1. AID 720506;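 also: potency is read from the fitted curve at half-maximal effect; 100% = dopamine control response; nearly all actives have a fitted effect of over 70% in size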
# Target sequence (P35462 whole entry, looked up): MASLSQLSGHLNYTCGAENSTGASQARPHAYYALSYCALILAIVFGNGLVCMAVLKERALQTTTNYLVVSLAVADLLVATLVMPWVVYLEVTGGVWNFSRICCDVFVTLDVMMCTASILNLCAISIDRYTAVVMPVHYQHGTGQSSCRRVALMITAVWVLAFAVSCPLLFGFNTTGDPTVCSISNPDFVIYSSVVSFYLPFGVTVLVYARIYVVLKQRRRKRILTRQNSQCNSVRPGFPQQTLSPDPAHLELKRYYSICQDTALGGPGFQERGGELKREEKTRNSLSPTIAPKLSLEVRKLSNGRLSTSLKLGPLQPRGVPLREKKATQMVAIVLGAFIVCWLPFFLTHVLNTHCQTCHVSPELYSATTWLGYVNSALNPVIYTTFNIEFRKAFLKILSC
# D2 ag-3: counter-screen for D3 agonists: human D2 dopamine receptor agonism; DiscoveRx PathHunter D2 beta-arrestin, luminescence, 90 min; response scale: percent relative to full dopamine signal; Potency, µM (series often up to 76.9 µM), for inactives: top-dose activation, hits mostly activators; 5.9% of 2,300 active; shares compounds with D2 ag-1; AID 720507; also: potency is read from the fitted curve at half-maximal effect; % of control where 0% means no effect; nearly all actives have a fitted effect of over 70% in size
# * = called active by the depositor; ? = inconclusive; . = no result shown. Unless noted, calls follow the shape of the dose curve; as a rule, active = well fitted activation curve with a large enough effect; inconclusive = small, poorly fitted or top-dose-only effect; inactive = flat fitted curve, though single readings scatter.
SMILES,D2 ag-1,D2 antag,D2 PAM-1,D2 PAM-2,D2 ag-2,D3 ag,D2 ag-3
Cc1ccc2c(CNCc3ccc(C)o3)c(C(=O)O)n(Cc3ccccc3C)c2c1,.,.,8.5,.,.,.,.
Cc1cccc(CNC(=O)C2CCN(S(=O)(=O)c3ccc4c(c3)CCCN4C(=O)C3CCC3)CC2)c1,.,.,8.7,.,.,.,.
O=C1c2[nH]nc(-c3ccccc3O)c2C(c2cccc(OCc3ccccc3)c2)N1CCCO (configuration not stated),1.8,.,-6.9,.,.,.,.
COc1cccc(-c2ccc3nnc(SCC(=O)N4CCCC4)n3n2)c1,0.1,4.9,-5.3,0.6,-4.4,.,.
CC(C)(C)SCCNC(=O)c1ccc(CN2CCc3ccccc3C2)cc1,33.7*,9.9,-18.6,-13.3,0.9,-20.5%,3.1%
CC1CC(=O)Nc2ccccc2N1C(=O)COc1ccc2ccccc2c1 (configuration not stated),.,.,.,1.5,2.2,.,.
O=C(Cc1ccc(Cl)cc1)SCc1ccccc1,14.9,-17.3,3.0,-7.7,-1.4,-19.9%,-4.8%
CCOC(=O)C1CCCN(C(=O)Cn2nc(C)n3c(cc4c(OC)cccc43)c2=O)C1 (configuration not stated),19.4,4.8,-0.6,8.0,?,?,26.6%
Cc1cc(Cl)ccc1OCC(=O)N(Cc1ccc(N(C)C)cc1)CC1CCCO1 (configuration not stated),-1.3,.,14.5,.,.,.,.
CC(C)OCCCn1c(=O)c2ccccc2n2c(CCC(=O)N3CCN(c4ccccn4)CC3)nnc12,67.4*,24.6,-15.5,1.2,12.6,-2.0%,4.5%
COc1ccccc1N1CCN(C(=O)C2CCN(S(=O)(=O)c3ccc4c(c3)CC(C)N4C(C)=O)CC2)CC1 (configuration not stated),0.6,-13.4,-12.1,-9.3,-2.1,.,.
O=C(CCn1cnc2onc(-c3ccc(F)cc3)c2c1=O)N1CCN(c2cccc(Cl)c2)CC1,0.9,.,-1.9,.,.,.,.
CCN(C(=O)c1cccn(Cc2cccc(Cl)c2)c1=O)c1ccccc1,.,.,9.1,.,.,.,.
Oc1cc2c(c(Cl)c1O)CCNCC2c1ccccc1 (configuration not stated),.,.,.,4.1,9.3,.,.
Cc1ccc(C)c(-n2c3nc(=O)[nH]c(=O)c-3cc3c(C)nn(-c4ccccc4)c32)c1,0.1,.,-6.1,.,.,.,.
COc1ccccc1CNC(=O)c1cccn1-c1nnc(N2CCCC2)s1,-0.2,.,0.9,.,.,.,.
CC(C)c1ccc(Nc2c(-c3ccccn3)nc3ccccn23)cc1,-0.2,.,-2.6,.,.,.,.
O=C(c1cccs1)N(Cc1ccco1)C1CCS(=O)(=O)C1 (configuration not stated),58.4*,40.8*,-19.9,20.8,?,16.6%,24.8%
COC(=O)c1ccc(S(=O)(=O)NCCSc2nnc3c4ccccc4n(C)c3n2)cc1,-0.9,28.4,6.4,-8.1,-0.7,16.6%,8.8%
CC(O)CNCCOc1ccccc1-c1ccccc1 (configuration not stated),57.9*,57.8*,-24.0,-11.7,1.8,-9.9%,11.8%
CCOC(=O)N1CCN(Cc2ccc3c(c2)OCO3)CC1,85.6*,80.9*,-30.7,?,52.8*,12.7%,5.01µM*
COC(=O)c1cccc(NC(=O)CN2CCc3ccccc3C2)c1,5.3,12.5,5.8,0.5,-1.1,?,14.4%
Cc1oc(-c2ccccc2Cl)nc1CS(=O)CC(=O)N1CCN(c2ccccc2)CC1 (configuration not stated),43.2*,-16.3,-2.9,14.6,2.7,-0.4%,3.6%
Cc1ccc2ncccc2c1,0.4,-6.7,5.7,-8.2,-0.8,.,.
C/C(=N\NC(=O)c1ccc(-c2ccccc2)cc1)C1C(=O)c2ccccc2C1=O,31.7*,84.4*,-13.5,0.8,3.6,2.1%,-0.9%
SMILES,D2 ag-1,D2 antag,D2 PAM-1,D2 PAM-2,D2 ag-2,D3 ag,D2 ag-3
Cn1c(CN2CCN(c3ccc(Cl)cc3)CC2)nc2ccccc21,0.2,2.5,-6.0,-20.5,-2.3,.,.
COc1ccc(CNC(=O)CCc2c(C)c3cc4c(C)c(C)oc4cc3oc2=O)cc1OC,.,.,-3.7,.,.,.,.
CC(=O)c1ccc(S(=O)(=O)NC2CC(=O)N(c3cccc(F)c3)C2)cc1 (configuration not stated),-0.7,7.1,6.5,-0.8,-1.4,.,.
S=C(NCCCc1ccccc1)NC1CCCCC1,36.6*,-3.3,-19.5,-21.1,-3.3,5.4%,-0.6%
CCNc1nc(Oc2ccc(=O)n(-c3ccccc3)n2)nc(N(C)C)n1,0.0,-1.2,6.1,?,-3.1,.,.
CC(C)C(=O)Nc1ccc2c(c1)nc(CCN1CCN(c3ccccc3)CC1)n2C,60.9*,17.7,-21.0,-8.7,-1.8,?,7.6%
Brc1cccc(OCCCN2CCCCCC2)c1,0.0,13.9,-31.3,-23.0,0.8,.,.
O=C(NCCN1CCN(c2ccccc2)CC1)Nc1ccc(Cl)cc1,75.3*,82.2*,-29.1,-3.8,7.1,21.3%,?
O=C(CCN1CCN(c2ccccc2F)CC1)Nc1ccc2c(c1)OCO2,80.2*,86.4*,-19.5,3.3,?,?,?
COc1ccccc1NC(=O)c1ccc(NC(=O)CN2CCN(C(=O)c3ccco3)CC2)cc1,51.3*,40.9*,-7.5,19.5,10.8,?,19.9%
Oc1ccccc1-c1nc(/C=C/c2ccccc2Cl)nn1-c1ccccc1,-0.2,.,-2.2,.,.,.,.
COCCNC(=S)Nc1cc2oc3ccccc3c2cc1OC,57.2*,30.0*,-19.0,-11.8,1.6,-3.8%,17.4%
COc1cccc(CN2CCN(C3CCN(c4cccc(C)c4C)CC3)CC2CCO)c1 (configuration not stated),70.8*,73.0*,-9.3,14.9,?,?,?
Cc1ccc(Cn2c(CNC(=O)Cc3cccc([N+](=O)[O-])c3)nc3cccnc32)cc1,-1.2,.,-5.9,.,.,.,.
O=C(CCN1CCN(c2ccccc2)CC1)NNC(=O)Cc1ccc(Br)cc1,77.4*,70.4*,-22.8,-27.1,12.2,-3.0%,24.0%
COc1cc(C2c3c(-c4ccccc4O)n[nH]c3C(=O)N2Cc2ccco2)ccc1OCC(C)C (configuration not stated),-0.2,.,3.8,.,.,.,.
O=C(c1cccs1)N1CCN(Cc2cccnc2)CC1,60.0*,58.8*,-6.1,13.9,?,-0.6%,?
O=C(CN1CCN(c2ccccn2)CC1)Nc1cccc(F)c1,26.8,-18.5,-4.8,-3.6,4.1,3.4%,-1.2%

# Source: PubChem BioAssay (National Center for Advancing Translational Sciences (NCATS))
